We go through eleven molecules from PubChem BioAssay (NCATS).

Experiment [1] in a line: High-throughput drug toxicity screening in the BPDCN cell line Gen2.2 (AID 1224824).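 Also: cells exposed to compounds for 48 h before reading.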 The settings on record: Gen2.2 BPDCN cells; at 45.8 µM (top of the series) unless noted. Summed up: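 Gen2.2 cells (500/well) in phenol red-free RPMI with 10% FBS were exposed to compounds for 48 h at 37 °C, 5% CO2. Viability was read by CellTiter-Glo luminescence and normalized to DMSO (100%) and 9.2 uM bortezomib (0%).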

The nature of experiment [2]: High-throughput drug toxicity screening in the BPDCN cell line Cal-1 (AID 1224825). To be noted: Cal-1 BPDCN cell viability, qHTS; at 45.8 µM (top of the series) unless noted. Summed up:
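500 Cal-1 cells/well, RPMI + glutamine + 10% FBS (phenol red-free); cpd added by pin tool; 48 h, 37C, 5% CO2; CTG 15 min RT, lumi read. Normalised: DMSO 100%, bortezomib 9.2 uM 0%.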
A general note: In qHTS, concentration-response curves come from the screen itself.

Experiment [3] in a line: qHTS profiling for inhibitors of Plasmodium falciparum (DD2) proliferation (AID 743323). The settings on record: lower = more inhibition; at 28.7 µM (top of the series). Put shortly: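 1536-well qHTS; infected RBCs 0.3% parasitemia/2.5% Hct final; cpd 72 h 37 C 5% CO2; lysis buffer + SYBR Green I, o/n RT dark; FI 485/535; norm. to 0.29 uM artemisinin and DMSO, plate-stack corrected.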

Experiment [4] is described as follows: qHTS profiling for inhibitors of Plasmodium falciparum (HB3) proliferation (AID 743324; active = well fitted curve in the direction sought with a large enough effect; an effect the other way counts as inactive or inconclusive;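 also: 100% = DMSO vehicle wells and 0% = artemisinin-treated control wells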). The settings on record: Plasmodium falciparum HB3 blood-stage proliferation; at 28.7 µM (top of the series). Summed up: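 P. falciparum HB3 grown in erythrocytes (0.3% parasitemia, 2.5% hematocrit final) with compound for 72 h at 37 C, 5% CO2. Parasite DNA detected by SYBR Green after saponin/triton lysis overnight; normalized to 0.29 uM artemisinin and DMSO.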

Experiment [5] is described as follows: qHTS profiling of the MIPE4 collection as inhibitors of Plasmodium falciparum (3D7) proliferation (AID 743344).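 Also: scaled between DMSO vehicle wells and 0.29 µM artemisinin as full inhibition.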 To be noted: P. falciparum 3D7 in erythrocytes, SYBR Green DNA fluorescence, 72 h; at 28.5 µM (top of the series) unless noted. Put shortly:
(§1)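 Erythrocytes infected with P. falciparum (0.3% parasitemia, 2.5% hematocrit) incubated with compounds 72 h at 37 C, 5% CO2. Lysis with saponin/Triton buffer containing SYBR Green I, overnight at room temperature in the dark; DNA fluorescence (485/535 nm) normalised to 0.29 uM artemisinin and DMSO.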

Experiment [6] is described as follows: qHTS profiling of the MIPE4 collection as inhibitors of Plasmodium falciparum (DD2) proliferation (AID 743345). To be noted: P. falciparum Dd2 in erythrocytes, SYBR Green DNA, 72 h; at 28.5 µM (top of the series) unless noted. Summed up:
as §1

A short description of experiment [7]: qHTS profiling of the MIPE4 collection as inhibitors of Plasmodium falciparum (DD2) proliferation (Rep 2) (AID 743346). The settings on record: P. falciparum Dd2 in erythrocytes, SYBR Green DNA, 72 h; at 28.5 µM (top of the series) unless noted. Summed up:
as §1

Experiment [8] can be described thus: qHTS profiling of the MIPE4 collection as inhibitors of Plasmodium falciparum (HB3) proliferation (AID 743347).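 Also: plate controls were DMSO vehicle wells for no effect and artemisinin wells for full effect.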 The settings on record: P. falciparum HB3 in erythrocytes, SYBR Green DNA, 72 h; at 28.5 µM (top of the series) unless noted. Put shortly:
as §1

Experiment [9] can be described thus: qHTS assay for measurement of the activity of small molecule inhibitors on Zika virus induced Caspase-3 activity in human iPSC derived neural progenitor cells (hNPCs) (AID 1224857; active = well fitted curve in the direction sought with a large enough effect; an effect the other way counts as inactive or inconclusive; also: % of control where 0% means no effect; nearly all actives have a fitted effect of over 65% in size). Put shortly: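 After overnight (16–20 h) culture at 350 cells/well, hNPCs get compound, then ZIKV 2 FFU/cell one hour later. Six hours on, Caspase-Glo 3/7 is added and luminescence measured.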

Experiment [10] is described as follows: qHTS assay for measurement of the activity of small molecule inhibitors on Zika virus induced Caspase-3 activity in human astrocytoma cells (AID 1224859; active = well fitted curve in the direction sought with a large enough effect; an effect the other way counts as inactive or inconclusive;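 also: plate controls were ZIKV-infected untreated cells for no effect and uninfected cells for full effect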). Put shortly: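 Inhibition of Zika-induced caspase-3/7 activity: SNB-19 cells, 1 h compound pretreatment, ZIKV 2 FFU/cell for 6 h at 37 C, Caspase-Glo luminescence read-out.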
Experiment [11] is described as follows: qHTS Assay for Identifying Gametocytocidal Compounds (AID 743244; active = well fitted curve in the direction sought with a large enough effect; an effect the other way counts as inactive or inconclusive;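 also: % is scaled to controls: 0 for no effect and ±100 for the full control effect; actives lower the fluorescent signal which means gametocytes are killed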). To be noted: P. falciparum 3D7 stage III-V gametocytes, alamarBlue, 72 h; max response: stronger effect = lower value. Summed up:
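Using 20,000 stage III–V 3D7 gametocytes per well, compounds were incubated 72 h under 37 °C/5% CO2. Viability was then assessed by 24 h alamarBlue reduction, measured fluorometrically at 525/598 nm.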

Records with an inconclusive call do not appear. Activity calls are given as the source filed them. Unless noted, no rule for the calls is given here.

`CN1C[C@H]2c3ccccc3Oc3ccc(Cl)cc3[C@@H]2C1`: the cell viability, % of control (lower = more cytotoxic) in experiment [1] amounted to 54.1%. In addition, in [2], the viability (% of control) came to 73.9%.
As for `Cc1ccc(F)c(NC(=O)Nc2ccc(-c3cccc4[nH]nc(N)c34)cc2)c1`, the activity, percent of control in experiment [3] was determined as 67.8%. Further, the remaining proliferation (% of control), lower = more inhibition in experiment [4] stood at 23.1%. In [5], this molecule yielded a parasite growth, % of DMSO control of 6.52%. The parasite growth remaining, % of DMSO control (lower = more inhibition) in [6] worked out at 37.7%. In experiment [7], the parasite growth, % of control (lower = inhibition) was determined as 13.4%. The molecule further registered a growth, % of control in [8] of 9.71%. Moreover, in experiment [1], the cell viability, % of control (lower = more cytotoxic) was 5.38%. For the same molecule, the viability (% of control) in [2] was found to be 1.55%. Besides, the Potency result in experiment [9] and in experiment [10] was “inactive” each time.
The molecule `O=C(O)c1ccc(-c2cc3cccnc3c(-c3ccc4nonc4c3)n2)cc1` returned an activity, percent of control in experiment [3] of 92.9%. Moreover, the remaining proliferation (% of control), lower = more inhibition in [4] was 93.9%. Further, the parasite growth, % of DMSO control in experiment [5] came to 15.8%. In [6], the parasite growth remaining, % of DMSO control (lower = more inhibition) came to 53.9%. Moreover, the parasite growth, % of control (lower = inhibition) in experiment [7] is 37.1%. The molecule further had a growth, % of control in [8] of 3.01%. In addition, the cell viability, % of control (lower = more cytotoxic) in experiment [1] came to 30.2%. For the same molecule, the viability (% of control) in experiment [2] is 18.7%. The Potency entry in experiment [9] and in experiment [10] was “inactive” each time.
With `O=c1cc(N2CCOCC2)oc2c(-c3cccc4c3sc3ccccc34)cccc12`, the max response in experiment [11] is -22.3% (inactive). The same molecule displayed an activity, percent of control in experiment [3] of 10.6%. Also, the remaining proliferation (% of control), lower = more inhibition in experiment [4] is 5.89%. Further, the parasite growth, % of DMSO control in experiment [5] worked out at 11.6%. In addition, the parasite growth remaining, % of DMSO control (lower = more inhibition) in experiment [6] stood at 28.4%. The parasite growth, % of control (lower = inhibition) in [7] came to 25.8%. Moreover, the growth, % of control in experiment [8] was determined as 7.93%. For the same molecule, in [1], the cell viability, % of control (lower = more cytotoxic) is 2.51%. Further, the viability (% of control) in [2] is 3.76%. Moreover, the Potency entry in experiment [9] and in [10] was “inactive” throughout.
As to `CN(C)Cc1ccc(-c2nc3cccc4c3n2CCNC4=O)cc1`, the activity, percent of control in experiment [3] was 90%. The remaining proliferation (% of control), lower = more inhibition in experiment [4] worked out at 94%. This molecule displayed a parasite growth, % of DMSO control in experiment [5] of 64%. In experiment [6], this molecule showed a parasite growth remaining, % of DMSO control (lower = more inhibition) of 100%. For the same molecule, the parasite growth, % of control (lower = inhibition) in [7] is 73.5%. Moreover, the cell viability, % of control (lower = more cytotoxic) in experiment [1] is 15.8%. Also, the viability (% of control) in experiment [2] was found to be 4.01%. For the same molecule, the Potency entry in [9] and in experiment [10] was “inactive” in each case.
Regarding `CC(C)(C(=O)NCC(F)(F)C(F)(F)F)C(=O)N[C@@H]1C(=O)Nc2ccccc2-c2ccccc21`, the activity, percent of control in experiment [3] turned out to be 4.91%. Besides, the remaining proliferation (% of control), lower = more inhibition in experiment [4] is -0.0337%. For the same molecule, the parasite growth, % of DMSO control in [5] worked out at 8.18%. In [6], the parasite growth remaining, % of DMSO control (lower = more inhibition) turned out to be 9.25%. Moreover, the parasite growth, % of control (lower = inhibition) in experiment [7] is 11.3%. This molecule registered a growth, % of control in experiment [8] of 10.3%. For the same molecule, the cell viability, % of control (lower = more cytotoxic) in [1] is 71.1%. In [2], the viability (% of control) is 5.17%. Further, the Potency entry in experiment [9] and in [10] was “inactive” throughout.
In experiment [3], `O=C(O)CCC1CCC(c2cc(F)ccc2F)(S(=O)(=O)c2ccc(Cl)cc2)CC1` (configuration not stated) yielded an activity, percent of control of 74.5%. Moreover, in [4], the remaining proliferation (% of control), lower = more inhibition amounted to 56.3%. In experiment [5], this molecule returned a parasite growth, % of DMSO control of 66.9%. Moreover, in experiment [6], the parasite growth remaining, % of DMSO control (lower = more inhibition) was 93.8%. In experiment [7], this molecule returned a parasite growth, % of control (lower = inhibition) of 51.1%. In [8], this molecule registered a growth, % of control of 82.6%. For the same molecule, in experiment [1], the cell viability, % of control (lower = more cytotoxic) came to 8.09%. Besides, in experiment [2], the viability (% of control) worked out at 9.48%. The Potency entry in experiment [9] and in experiment [10] was “inactive” each time.
Regarding `CC=CCC=CCCC(=O)[C@H]1O[C@@H]1C(N)=O`, the cell viability, % of control (lower = more cytotoxic) in [1] is 7.55%. The viability (% of control) in [2] is 15.5%. For the same molecule, the Potency entry in experiment [9] and in [10] was “inactive” in each case.
Regarding `C[C@]12CC[C@@H]3c4ccc(O)cc4C[C@@H](CCCCCCCCCS(=O)CCCC(F)(F)C(F)(F)F)[C@H]3[C@H]1CC[C@H]2O` (some centres not stated), the parasite growth, % of DMSO control in [5] was 5.44%. This molecule also showed a parasite growth remaining, % of DMSO control (lower = more inhibition) in experiment [6] of 8.45%. Also, the parasite growth, % of control (lower = inhibition) in [7] amounted to 10.8%. Moreover, the cell viability, % of control (lower = more cytotoxic) in experiment [1] was 105%. The viability (% of control) in [2] worked out at 108%. Further, the Potency result in experiment [9] and in [10] was “inactive” each time.
For `CCS(=O)(=O)N1CC(CC#N)(n2cc(-c3ncnc4[nH]ccc34)cn2)C1`, in [1], the cell viability, % of control (lower = more cytotoxic) was 134%. Also, the viability (% of control) in [2] was found to be 17.5%.
On to `Cc1cc(OCCCc2c(C(=O)O)n(Cc3cccnc3)c3c(-c4c(COc5ccc(N6CCN([S+](C)(=O)[O-])CC6)cc5)nn(C)c4C)cccc23)cc(C)c1Cl`, for which the parasite growth, % of DMSO control in experiment [5] is 6.87%. In addition, the parasite growth remaining, % of DMSO control (lower = more inhibition) in experiment [6] is 8.65%. For the same molecule, the parasite growth, % of control (lower = inhibition) in experiment [7] was found to be 16%. In experiment [1], the cell viability, % of control (lower = more cytotoxic) turned out to be 62.9%. Besides, in experiment [2], the viability (% of control) was determined as 96.7%. Further, the Potency entry in experiment [9] and in experiment [10] was “inactive” in each case.
